# Sampled rows, rich in hits. Any-hit rate of the full collection: about 5.3%.
# MT1-MMP txn act: activates MT1-MMP transcription | HT1080 MT1-MMP promoter luciferase reporter, luminescence, overnight; active compounds read high | activation factor at 10 µM | 86,000 compounds, 0.16% hits | AID 750;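 active = activation factor of at least 2 for MT1-MMP transcription at 10 µM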
# PostGolgi ctrl: inhibits growth of the yeast control strain. 98,000 compounds, 5% hits. efflux-deficient yeast background strain, growth absorbance A615, 16 h. inhibition, % at 10 µM. AID 738
# Measles CPE: protection of cells from measles virus | AID 841 | Measles virus-infected cells, CPE protection, absorbance | 140,000 compounds, 1.5% hits | protection (pct of control), % at 4 µM; in the data active = protection mostly above about 24%, no sharp cut-off; inactive = mostly below about 26%
# PostGolgi yeast: growth inhibition of a yeast mutant, post-Golgi transport screen | post-Golgi transport phenotypic cell assay | inhibition, % at 10 µM | 98,000 compounds, 0.9% hits | AID 739;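 note: yeast cells grown in 1536-well plates; yeast grown about 18 h at 30C before absorbance read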
# The depositor's hits bear a star; . = no result given. Cut-off read from the data, not from the text of the source, unless noted: active = inhibition above about 30%; inactive = the rest.
SMILES,MT1-MMP txn act,PostGolgi ctrl,Measles CPE,PostGolgi yeast
COc1ccc(C(=O)N2CCN(c3ccccn3)CC2)cc1,1,3,45*,-3
Cc1cc(C(C)(C)C)oc1C(=O)N(CC(=O)NC1CCCC1)Cc1ccccc1,.,53*,12,32*
CCCc1cc(=O)[nH]c(SCc2nc3ccccc3s2)n1,1.1,21,27,-2
O=c1[nH]n(-c2cccc3cccnc23)c(=O)c2ccccc12,1.1,7,5,3
O/N=C/c1cc(Br)cc(Br)c1OCc1ccccc1,.,58*,2,3
Fc1ccc(-c2cc3nc4c(c(N5CCOCC5)n3n2)CCCC4)cc1,1.2,57*,6,19
CNS(=O)(=O)c1cccc(C(=O)OCC(=O)C23CC4CC(CC(C4)C2)C3)c1,1,6,1,11
Cc1[nH]n(-c2ccccc2)c(=O)c1Sc1ccc(Cl)cc1,1.1,35*,8,-3
CCOC(=O)CSc1nc(C2CC2)nc2ccccc12,1.1,39*,12,4
O=S(=O)(Nc1nc2ccccc2nc1NCc1ccco1)c1ccc(Cl)cc1,1.1,38*,4,-8
C=CCn1c2ccccc2n2nc(C)c(=O)nc12,1.4,.,38*,.
COc1ccc(N2CCN(C(=O)c3csc4ccccc34)CC2)cc1,.,17,3,1
CCCc1nc2ccccc2c(C(=O)OC(C)C(=O)NCc2ccc3c(c2)OCO3)c1CC (configuration not stated),.,.,6,.
O=C(NCc1nc2ccccc2[nH]1)c1cc2ccccc2oc1=O,1.1,7,86*,-2
CS(=O)(=O)c1ccc(Sc2nc3ccccc3[nH]2)c([N+](=O)[O-])c1,1,6,1,8
O=C(CSc1nnc2scc(-c3ccccc3)n12)Nc1ccc2c(c1)OCCO2,1.1,37*,6,1
Cc1ccccc1OCC(=O)Nc1sc(C(=O)Nc2cccc(C)c2C)c(C)c1C#N,.,-2,103*,-2
CC1CCc2nc(N)c(C#N)c(-c3cccnc3)c2C1 (configuration not stated),1.2,0,76*,1
CCN1C(=O)CSc2ccc(C(=O)NCc3ccc(OC)cc3)cc21,1.1,-3,36*,-8
O=C1C(c2ccccc2)SC(=Nc2ccccc2)N1S(=O)(=O)c1ccccc1 (configuration not stated),.,27,11,-2
O=c1c2ccccc2sc2nc(C3CCCCC3)n(Cc3ccco3)c(=O)c12,1.1,50*,2,47*
COc1ccc(OC)c(NC(=O)c2nnn(Cc3ccc(Br)cc3F)c2N)c1,1,31*,6,-13
Cc1c(C(=O)N2CCOCC2)oc2ccc(S(=O)(=O)N3CCCC3)cc12,1,.,4,.
O=C(OCn1ncc(Cl)c(Cl)c1=O)c1ccc(C(F)(F)F)cc1,.,68*,5,109*
Cc1nnc(SCc2cc(=O)oc3ccc4ccccc4c23)n1Cc1ccccc1,.,.,24,.
SMILES,MT1-MMP txn act,PostGolgi ctrl,Measles CPE,PostGolgi yeast
COc1ccc(C(=O)NNC(=S)NC2CCCCC2)cc1OC,.,-5,29,2
CCCCOC(=O)CCNc1n[nH]c(=O)[nH]c1=O,0.9,-5,56*,4
COCCCn1c(-c2ccco2)nc2ccccc2c1=O,1.1,24,29*,-1
CCn1c(SCC(=O)NCc2cccs2)nnc1-c1ccncc1,1.1,15,12,6
CCC1=C2CC[C@H]3C(=O)N(CC(=O)OC)C(=O)[C@H]3[C@H]2[C@@]2(Cc3ccccc3)C(=NCCc3c[nH]c4ccccc34)OC(=O)N2C1=O,1.2,.,.,.
COc1cc(/C=C/C(=O)O)cc(S(=O)(=O)NC2CC2)c1OC,.,.,26,.
COc1ccc(NC(=O)CN2CCN(C3c4ccccc4-c4ccccc43)CC2)c(OC)c1,1.1,68*,12,3
CC1CCCN(CCCCOc2cccc(Br)c2)C1 (configuration not stated),.,.,4,.
CC12CCC(C(=O)NCc3cccnc3)(OC1=O)C2(C)C (configuration not stated),1.1,9,6,-3
COc1cc(-c2nc3cnccn3c2Nc2ccc(C)cc2)ccc1O,1.1,34*,5,-8
O=C(CN1CCOCC1)Nc1ccccc1Cl,1,12,60*,7
Cc1ccccc1Oc1nc2c(C)cccn2c(=O)c1/C=C(\C#N)C(=O)Nc1c(C)n(C)n(-c2ccccc2)c1=O,.,.,23,.
COc1ccc(C2C(C(=O)c3ccco3)=C(O)C(=O)N2Cc2cccnc2)cc1OC (configuration not stated),1.1,34*,2,6
O=C(O)c1cc([N+](=O)[O-])ccc1N1CCCCC1,.,.,21*,.
CCOC(=O)c1cnc(SC)nc1Nc1cccc(F)c1,1,-21,0,18
CC1(C)CC(=O)c2cnc(NC(=O)CSc3nc4ccccc4o3)nc2C1,1.1,.,17*,.
Cc1ccc(C2N(c3nccs3)C(=O)C3CCCN32)cc1 (configuration not stated),1.2,1,2,-6
Clc1cc(Br)ccc1OCCN1CCOCC1,.,.,9,.
Cc1ccc2nc(N(CCCN(C)C)C(=O)c3sc4ccccc4c3Cl)sc2c1,.,.,7,.
Nc1nonc1C(=O)NCCNCc1cc(Br)ccc1OCc1ccccc1F,0,7,12,3
Cc1cc(C)nc(NC(=O)CSc2nn(C)c(=S)s2)n1,1.1,-5,4,40*
Cn1cccc1C(=O)Nc1nc(-c2ccccn2)cs1,0.8,6,6,1
COc1cccc(OC)c1C(=O)N1CCN(Cc2ccc3c(c2)OCO3)CC1,1,-2,8,-5
O=C(Cc1sc(-c2ccccc2Cl)nc1-c1ccccc1)Nc1ccc(F)cc1,1.1,-1,11,19
FC(F)C(F)(F)C(F)(F)C(F)(F)c1cc(-c2ccccc2)n[nH]1,1.1,46*,3,1
SMILES,MT1-MMP txn act,PostGolgi ctrl,Measles CPE,PostGolgi yeast
CCOC(=O)c1ccc(NC(=O)N2CC(C)OC(C)C2)cc1 (configuration not stated),2*,5,3,6
CC1CC(N(C(=O)c2ccccc2Cl)c2ccccc2)c2ccccc2N1 (configuration not stated),.,39*,6,3
O=C(Nc1nnc(CSCc2ccc(F)cc2)s1)c1ccc([N+](=O)[O-])cc1,.,.,10,.
S=C(NCc1ccco1)N/N=C/c1ccccc1Cl,.,.,13,.
Fc1ccccc1CNC(=S)Nc1cccc(C(F)(F)F)c1,.,.,14,.
Cc1ccc(-n2nc(C(=O)c3ccccc3)n3c(=O)cc(-c4ccccc4)nc23)cc1,.,11,26*,5
c1ccc(-c2nc(NCCCn3ccnc3)c3oc4ccccc4c3n2)cc1,1.1,27,8,4
Cc1ccccc1Cn1nc(C)c(NC(=O)c2sc3ccccc3c2Cl)c1C,.,33*,64*,2
Cc1ccc2nc(-c3ccc(NS(C)(=O)=O)cc3)cc(-c3ccccc3)c2c1,.,58*,42*,12
Cc1ncc(CSc2nnnn2-c2ccccc2)c(N)n1,1,32*,9,-3
Cc1ccccc1N(CC(N)=O)S(C)(=O)=O,1.1,-2,5,-15
COC(=O)C[N+](C)(C)CC#Cc1ccccc1,.,.,4,.

# High-throughput results: PubChem, several laboratories
